Here are results for seven compounds from PubChem BioAssay (NCATS).

A number with no mark means an inactive call. Records with an inconclusive call do not appear. Activity calls are given as the source filed them. Unless noted, calls follow the shape of the dose curve; as a rule, active = well fitted curve in either direction with a large enough effect (not every such curve was filed as active); inconclusive = small, poorly fitted or top-dose-only effect, or another doubt; inactive = flat fitted curve, though single readings scatter.

Experiment [1] is described as follows: AP1 Signaling Pathway (AID 357).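 Also: ME-180 reporter cells stimulated with EGF at its EC50 level; % is scaled to controls: 0 for no effect and ±100 for the full control effect.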 Particulars: ME-180 AP-1-bla reporter, EGF-induced, beta-lactamase ratio, 5 h; at 7.69 µM (top of the series) unless noted. The method, boiled down:
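Beta-lactamase reporter under AP-1 response element, ME-180 background. Stimulus: EC50 EGF. Compound exposure 5 h, 37 °C. Detection: CCF4, 2.5 h RT, 460/530 nm. Values: AC50 from titration.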

In experiment [2] the target is Cytochrome P450 1A2 (Homo sapiens) (UniProt P05177). The experiment in a line: p450-cyp1a2 (AID 410; calls by dose curve; also: potency is read from the fitted curve at half-maximal effect). The method, boiled down:
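Luminescent readout of luciferin formed from Luciferin-ME by human CYP1A2; data normalized against complete inhibition by 57 uM furafylline. Enzyme 20nM, substrate 100uM at Km, 100mM KPO4 buffer, 60 min reaction at room temperature.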

A short description of experiment [3]: NFAT Signaling Pathway (AID 444).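 Also: carbachol stimulus at about its EC50 of 1 µM final; % is scaled to controls: 0 for no effect and ±100 for the full control effect.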 Particulars: Jurkat NFAT-bla M1, carbachol, beta-lactamase ratio, 5 h; at 7.69 µM (top of the series) unless noted. An outline of the steps:
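Jurkat cells carrying an NFAT-driven β-lactamase reporter and co-transfected muscarinic M1 receptor were treated with compound plus carbachol (1 uM final, an EC50 level) for 5 h at 37 °C. CCF4 loading followed for 1 h at RT; 460/530 nm ratio gave %activity.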

Experiment [4] in a line: Stat Signaling Pathway (AID 446).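 Also: ME-180 cervical cancer cells given 40 pM IL-6 alongside compound; SIE-controlled beta-lactamase reporter measured as 460/530 nm FRET emission ratio; % is scaled to controls: 0 for no effect and ±100 for the full control effect.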 The settings on record: ME-180 SIE beta-lactamase reporter, IL-6 stimulated, 5 h; at 7.69 µM (top of the series) unless noted. The method, boiled down:
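Reporter line: ME-180 cervical carcinoma, SIE-beta-lactamase. Treatment: compound with 40 pM IL-6, 5 hrs, 37 C, in low-serum OPTI-MEM with 10 mM HEPES pH 7.3. Detection: 460/530 nm fluorescence.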

Experiment [5] addresses Glucocorticoid receptor (Homo sapiens) (UniProt P04150). The experiment in a line: GR-GFP Redistribution (AID 450;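 active = compounds whose dose series gives a full or clear partial fitted curve of increased nuclear translocation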; also: potency is read from the fitted curve at half-maximal effect). Particulars: U2OS GR-GFP nuclear translocation, laser cytometry, 2 h.
Experiment [6] has the same target. Kind of experiment: GR-EFC Redistribution (AID 451; calls by dose curve; also: potency is read from the fitted curve at half-maximal effect). The settings on record: CHO-K1 GR-EFC translocation, beta-gal luminescence, 2 h. The method, boiled down:
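CHO-K1 cells stably expressing nuclear-localized β-gal enzyme acceptor and GR fused C-terminally to the enzyme donor fragment; ligand-driven nuclear translocation restores β-gal by complementation. Compounds titrated up to 46 uM final, 2 h at 37 °C; luminescence read.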

Experiment [7] concerns the target Mitogen-activated protein kinase 10 (Mus musculus) (UniProt Q61831). Kind of experiment: JNK3 AlphaScreen Assay (AID 530).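 Also: kinase came from lysate of stimulated human HepG2 cells; signal reports phosphorylation of biotinylated GST-cJun 1-79 at Ser73 with 10 µM ATP; % is scaled to controls: 0 for no effect and ±100 for the full control effect.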 An outline of the steps:
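Inhibitors reduce antibody binding to phosphorylated biotin-cJun, lowering AlphaScreen luminescence. Lysates from HepG2 cells pre-activated by IL-1beta plus TNF-alpha supplied JNK3; compounds were titrated.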
In general terms: In Alpha technology, singlet oxygen from a donor bead excites a nearby acceptor bead.

Experiment [8] addresses 3',5'-cyclic-AMP phosphodiesterase 4B (Homo sapiens) (UniProt Q07343). Kind of experiment: qHTS Assay for Inhibitors of PDE-IV (AID 607; active = well fitted activation curve with a large enough effect in the main read-out, with a control signal flat, not every such curve was filed as active; also: % of control where 0% means no effect). The method, boiled down: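 Cell-based read-out of cAMP via a modified cyclic nucleotide-gated channel and membrane potential dye (535/590 nm) in HEK293 cells expressing PDE4 endogenously. Compounds tested up to 22.9 uM final; 100 uM RO 20-1724 reference.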
On the technique in general: qHTS replaces the single test concentration by a dilution series.

Experiment [9] deals with Cytochrome P450 2C9 (Homo sapiens) (UniProt P11712). The experiment in a line: qHTS Assay for Inhibitors and Substrates of Cytochrome P450 2C9 (AID 883; active = well fitted curve in the direction sought with a large enough effect; an effect the other way counts as inactive or inconclusive; also: nearly all actives have a fitted effect of over 60% in size; also: potency is read from the fitted curve at half-maximal effect). An outline of the steps: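 CYP2C9 deoxyluciferin hydroxylation, 37C, 60 min with NADPH regeneration; 10nM enzyme, 100uM Luciferin-H (KM). Glo detection reagent stopped reaction; luminescence normalized to sulphaphenazole (57uM) full inhibition.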

In experiment [10] the target is Cytochrome P450 2C19 (Homo sapiens) (UniProt P33261). Kind of experiment: qHTS Assay for Inhibitors and Substrates of Cytochrome P450 2C19 (AID 899; active = well fitted curve in the direction sought with a large enough effect; an effect the other way counts as inactive or inconclusive; also: nearly all actives have a fitted effect of over 60% in size; also: potency is read from the fitted curve at half-maximal effect). An outline of the steps:
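In 50mM KPO4, the reaction held 5nM enzyme and KM-level (10uM) Luciferin-H EGE; it ran 60 min at 37C after NADPH regeneration and a 10 min compound preincubation. Luminescence values were scaled to 57uM ketoconazole as complete inhibition.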

For experiment [11], the target named is Cytochrome P450 2D6 (Homo sapiens) (UniProt P10635). The experiment in a line: qHTS Assay for Inhibitors and Substrates of Cytochrome P450 2D6 (AID 891; active = well fitted curve in the direction sought with a large enough effect; an effect the other way counts as inactive or inconclusive;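 also: luciferin methyl ether substrate demethylated by CYP2D6 with NADPH regeneration; % is scaled to controls: 0 for no effect and ±100 for the full control effect; nearly all actives have a fitted effect of over 60% in size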). The method, boiled down: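 Human CYP2D6 (5 nM) with 30 uM Luciferin-ME EGE (at Km) in 100 mM KPO4, compound preincubated 10 min, then NADPH regeneration system for 60 min at room temperature. Luciferin read by luminescence; normalized to 1.43 uM quinidine.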

For experiment [12], the target named is Guanine nucleotide-binding protein G(i) subunit alpha-1 (Homo sapiens) (UniProt P63096). The experiment in a line: qHTS Assay for Inhibitors of RGS12 GoLoco Motif Activity (Green Fluorophore) (AID 879; active = well fitted curve in the direction sought with a large enough effect; an effect the other way counts as inactive or inconclusive;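 also: 0% = labeled peptide with Gαi1 and full inhibition = labeled peptide alone without protein; negative values mean loss of peptide binding seen as reduced polarization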). The method, boiled down:
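Fluorescence polarization assay: 50 nM Gαi1 with 10 nM FITC-labeled RGS12 GoLoco peptide in 10 mM Tris pH 7.5, 150 mM NaCl, 0.1 mM GDP, 0.05% NP40, 10 min at room temperature with compound.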

Experiment [13] concerns the target Pyruvate kinase PKM (Homo sapiens) (UniProt P14618). The experiment in a line: qHTS Assay for Activators of Human Muscle Pyruvate Kinase (AID 954; active = well fitted curve in the direction sought with a large enough effect, not every such curve was filed as active;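 also: 0% = uninhibited enzyme and -100% = no enzyme or full thiadiazolimine inhibition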). The method, boiled down:
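Human PKM2 activity is measured as ATP generation, detected by luciferase-coupled luminescence. The enzyme (0.1 nM) acts on 0.5 mM PEP and 0.1 mM ADP for 1 h at ambient temperature; data are normalized to uninhibited and full-inhibition wells.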

For experiment [14], the target named is Alpha-galactosidase A (Homo sapiens) (UniProt P06280). The experiment in a line: Counterscreen for Glucocerebrosidase Inhibitors: qHTS Assay for Human alpha-Galactosidase at pH 4.5 (AID 992; active = well fitted curve in the direction sought with a large enough effect; an effect the other way counts as inactive or inconclusive; also: 0% is about no effect). An outline of the steps:
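Quantitative HTS: compounds tested from 0.7 nM up to 77 uM against 2 nM enzyme with 80 uM 4-MU alpha-D-galactopyranoside. The 20 min room-temperature reaction is stopped with 1M NaOH/1M glycine, pH 10.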
On the technique in general: A counterscreen serves to expose hits that act by an unwanted route or on another target.

The target of experiment [15] is Cytochrome P450 3A4 (Homo sapiens) (UniProt P08684). Kind of experiment: qHTS Assay for Activators of Cytochrome P450 3A4 (AID 885; active = well fitted curve in the direction sought with a large enough effect; an effect the other way counts as inactive or inconclusive; also: nearly all actives have a fitted effect of over 65% in size). The method, boiled down:
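Signal was normalized against complete inhibition by 57 uM ketoconazole. The reaction used 20nM CYP3A4 with 25uM Luciferin-PPXE, 10-min compound preincubation and a 60-min NADPH-supported step at RT.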

Experiment [16] deals with alpha-glucosidase (Oryza sativa, rice) (UniProt Q653V4). The experiment in a line: Counterscreen for Glucocerebrosidase Inhibitors: qHTS Assay for Rice alpha-Glucosidase at pH 5.0 (AID 997; active = well fitted curve in the direction sought with a large enough effect; an effect the other way counts as inactive or inconclusive;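 also: 0% = full activity with enzyme and -100% = basal without enzyme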). An outline of the steps: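 Rice alpha-glucosidase (4 nM final) with 400 uM 4-methylumbelliferyl-alpha-D-glucopyranoside in citrate buffer pH 5.0, 20 min at room temperature, stopped at pH 10; fluorescence 365/440 nm, compounds 0.7 nM–77 uM, AC50 from Hill fits.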

Cytochrome P450 2C19 (Homo sapiens), sequence (P33261 whole entry, looked up): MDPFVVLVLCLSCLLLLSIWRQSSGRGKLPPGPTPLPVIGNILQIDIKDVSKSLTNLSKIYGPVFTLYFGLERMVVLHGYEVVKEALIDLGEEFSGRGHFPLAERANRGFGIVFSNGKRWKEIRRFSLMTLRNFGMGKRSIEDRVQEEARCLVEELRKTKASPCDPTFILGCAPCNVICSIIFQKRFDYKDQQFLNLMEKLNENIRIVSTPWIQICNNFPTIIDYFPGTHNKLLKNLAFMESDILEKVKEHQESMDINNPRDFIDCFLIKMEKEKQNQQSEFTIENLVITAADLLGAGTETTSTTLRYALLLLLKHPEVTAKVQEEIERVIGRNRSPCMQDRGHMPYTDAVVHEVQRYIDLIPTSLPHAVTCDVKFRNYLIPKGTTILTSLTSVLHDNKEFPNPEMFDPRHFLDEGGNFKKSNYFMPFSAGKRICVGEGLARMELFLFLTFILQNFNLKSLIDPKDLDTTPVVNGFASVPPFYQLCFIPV
3',5'-cyclic-AMP phosphodiesterase 4B (Homo sapiens), sequence (Q07343 whole entry, looked up): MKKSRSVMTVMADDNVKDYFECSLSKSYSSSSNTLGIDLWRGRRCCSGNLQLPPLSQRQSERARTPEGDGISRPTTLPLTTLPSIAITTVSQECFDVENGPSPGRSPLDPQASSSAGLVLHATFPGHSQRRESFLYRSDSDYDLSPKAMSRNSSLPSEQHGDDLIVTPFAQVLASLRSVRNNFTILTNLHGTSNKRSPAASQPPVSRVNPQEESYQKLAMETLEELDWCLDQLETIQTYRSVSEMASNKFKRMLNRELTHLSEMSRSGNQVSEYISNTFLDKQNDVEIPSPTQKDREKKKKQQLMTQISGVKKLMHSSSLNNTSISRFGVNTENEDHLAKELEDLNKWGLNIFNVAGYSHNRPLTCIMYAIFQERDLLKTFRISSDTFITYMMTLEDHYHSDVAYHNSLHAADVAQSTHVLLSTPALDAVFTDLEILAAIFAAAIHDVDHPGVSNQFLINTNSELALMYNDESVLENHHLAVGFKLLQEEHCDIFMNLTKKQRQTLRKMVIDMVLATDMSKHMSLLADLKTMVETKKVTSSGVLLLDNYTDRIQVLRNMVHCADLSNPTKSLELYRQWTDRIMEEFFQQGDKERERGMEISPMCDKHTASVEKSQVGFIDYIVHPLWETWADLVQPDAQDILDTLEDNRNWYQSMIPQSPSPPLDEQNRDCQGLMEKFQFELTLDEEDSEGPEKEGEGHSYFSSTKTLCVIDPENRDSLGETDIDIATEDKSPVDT
Glucocorticoid receptor (Homo sapiens), sequence (P04150 whole entry, looked up): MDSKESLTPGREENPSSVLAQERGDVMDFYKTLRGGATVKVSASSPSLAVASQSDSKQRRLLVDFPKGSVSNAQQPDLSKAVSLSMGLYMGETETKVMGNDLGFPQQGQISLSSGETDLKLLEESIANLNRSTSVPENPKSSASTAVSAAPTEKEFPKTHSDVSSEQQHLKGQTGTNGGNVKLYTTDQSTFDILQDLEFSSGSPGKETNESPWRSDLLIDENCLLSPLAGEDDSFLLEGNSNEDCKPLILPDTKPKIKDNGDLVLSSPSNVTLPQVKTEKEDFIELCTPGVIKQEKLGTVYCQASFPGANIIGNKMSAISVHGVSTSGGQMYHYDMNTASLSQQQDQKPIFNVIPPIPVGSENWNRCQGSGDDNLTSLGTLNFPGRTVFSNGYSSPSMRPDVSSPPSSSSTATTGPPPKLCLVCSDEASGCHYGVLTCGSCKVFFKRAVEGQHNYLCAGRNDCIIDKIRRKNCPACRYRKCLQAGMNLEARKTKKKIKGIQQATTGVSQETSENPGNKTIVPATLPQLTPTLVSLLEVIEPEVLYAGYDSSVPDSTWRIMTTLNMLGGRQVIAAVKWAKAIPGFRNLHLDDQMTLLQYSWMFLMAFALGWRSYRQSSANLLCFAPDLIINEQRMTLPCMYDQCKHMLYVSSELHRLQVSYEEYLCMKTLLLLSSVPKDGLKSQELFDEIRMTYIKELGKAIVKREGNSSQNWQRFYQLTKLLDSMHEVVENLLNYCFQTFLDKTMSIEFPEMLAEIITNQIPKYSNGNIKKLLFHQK
Cytochrome P450 1A2 (Homo sapiens), sequence (P05177 whole entry, looked up): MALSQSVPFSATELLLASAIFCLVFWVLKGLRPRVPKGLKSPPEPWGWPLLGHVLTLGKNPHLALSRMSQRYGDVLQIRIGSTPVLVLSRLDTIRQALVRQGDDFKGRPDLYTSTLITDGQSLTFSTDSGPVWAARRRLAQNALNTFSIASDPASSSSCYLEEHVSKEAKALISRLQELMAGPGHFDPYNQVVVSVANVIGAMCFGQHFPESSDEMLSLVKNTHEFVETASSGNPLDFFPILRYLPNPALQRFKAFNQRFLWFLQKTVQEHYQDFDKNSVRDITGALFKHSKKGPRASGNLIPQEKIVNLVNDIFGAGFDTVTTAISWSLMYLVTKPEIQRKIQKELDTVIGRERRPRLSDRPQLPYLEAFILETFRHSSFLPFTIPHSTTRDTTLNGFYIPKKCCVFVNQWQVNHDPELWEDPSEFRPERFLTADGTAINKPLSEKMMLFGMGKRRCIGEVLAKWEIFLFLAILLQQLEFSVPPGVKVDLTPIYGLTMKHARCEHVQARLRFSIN
Cytochrome P450 2C9 (Homo sapiens), sequence (P11712 whole entry, looked up): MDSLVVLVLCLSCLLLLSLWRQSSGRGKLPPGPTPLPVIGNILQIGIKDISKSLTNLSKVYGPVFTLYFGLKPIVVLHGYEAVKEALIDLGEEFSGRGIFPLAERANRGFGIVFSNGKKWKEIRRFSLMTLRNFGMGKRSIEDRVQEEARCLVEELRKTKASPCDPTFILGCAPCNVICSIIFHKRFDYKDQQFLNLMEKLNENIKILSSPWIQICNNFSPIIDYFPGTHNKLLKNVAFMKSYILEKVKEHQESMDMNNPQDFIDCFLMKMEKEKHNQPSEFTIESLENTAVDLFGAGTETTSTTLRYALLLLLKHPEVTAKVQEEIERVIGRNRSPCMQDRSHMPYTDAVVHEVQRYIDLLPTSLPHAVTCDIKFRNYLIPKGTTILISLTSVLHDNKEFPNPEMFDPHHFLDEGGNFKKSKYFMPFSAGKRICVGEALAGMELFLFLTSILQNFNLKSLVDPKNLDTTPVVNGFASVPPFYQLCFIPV
Cytochrome P450 2D6 (Homo sapiens), sequence (P10635 whole entry, looked up): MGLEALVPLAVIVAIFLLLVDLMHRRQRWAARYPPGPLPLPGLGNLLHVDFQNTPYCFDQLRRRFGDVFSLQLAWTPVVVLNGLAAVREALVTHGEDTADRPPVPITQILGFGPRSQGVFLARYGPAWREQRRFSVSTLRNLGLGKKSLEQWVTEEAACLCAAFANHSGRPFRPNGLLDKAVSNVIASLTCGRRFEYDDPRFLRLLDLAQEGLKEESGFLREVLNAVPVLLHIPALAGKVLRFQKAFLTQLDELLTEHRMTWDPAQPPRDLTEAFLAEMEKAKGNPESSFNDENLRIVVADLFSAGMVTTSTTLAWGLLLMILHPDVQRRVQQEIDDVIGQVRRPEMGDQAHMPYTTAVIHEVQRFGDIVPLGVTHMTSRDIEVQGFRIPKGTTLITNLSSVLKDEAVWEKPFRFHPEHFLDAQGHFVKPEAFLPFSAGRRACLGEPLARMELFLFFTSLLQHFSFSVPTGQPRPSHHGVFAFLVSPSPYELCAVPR
Pyruvate kinase PKM (Homo sapiens), sequence (P14618 whole entry, looked up): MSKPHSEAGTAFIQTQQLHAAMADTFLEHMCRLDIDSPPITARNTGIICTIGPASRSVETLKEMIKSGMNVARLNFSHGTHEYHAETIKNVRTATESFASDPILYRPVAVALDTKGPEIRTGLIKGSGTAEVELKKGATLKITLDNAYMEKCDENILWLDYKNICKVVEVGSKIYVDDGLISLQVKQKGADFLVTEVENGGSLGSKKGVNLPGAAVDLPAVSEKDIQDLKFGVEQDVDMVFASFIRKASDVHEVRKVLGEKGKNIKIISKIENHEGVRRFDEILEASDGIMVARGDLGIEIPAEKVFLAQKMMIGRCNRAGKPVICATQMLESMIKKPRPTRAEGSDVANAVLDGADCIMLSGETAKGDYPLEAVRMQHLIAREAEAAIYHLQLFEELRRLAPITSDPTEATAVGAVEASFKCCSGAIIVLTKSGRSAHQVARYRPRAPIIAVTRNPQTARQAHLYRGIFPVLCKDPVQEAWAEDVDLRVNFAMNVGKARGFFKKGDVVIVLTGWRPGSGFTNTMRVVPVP
Alpha-galactosidase A (Homo sapiens), sequence (P06280 whole entry, looked up): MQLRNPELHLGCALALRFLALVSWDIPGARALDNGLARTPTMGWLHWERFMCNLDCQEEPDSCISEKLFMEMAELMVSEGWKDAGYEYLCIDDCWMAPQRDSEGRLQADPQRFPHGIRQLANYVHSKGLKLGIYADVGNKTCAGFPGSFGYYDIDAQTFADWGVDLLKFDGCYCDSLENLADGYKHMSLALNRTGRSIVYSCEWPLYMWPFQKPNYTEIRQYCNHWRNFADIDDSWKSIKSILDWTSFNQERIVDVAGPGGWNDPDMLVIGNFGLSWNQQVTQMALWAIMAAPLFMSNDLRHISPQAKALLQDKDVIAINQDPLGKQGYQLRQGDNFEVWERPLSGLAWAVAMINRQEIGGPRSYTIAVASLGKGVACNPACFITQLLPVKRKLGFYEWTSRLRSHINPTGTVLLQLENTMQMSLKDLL
Guanine nucleotide-binding protein G(i) subunit alpha-1 (Homo sapiens), sequence (P63096 whole entry, looked up): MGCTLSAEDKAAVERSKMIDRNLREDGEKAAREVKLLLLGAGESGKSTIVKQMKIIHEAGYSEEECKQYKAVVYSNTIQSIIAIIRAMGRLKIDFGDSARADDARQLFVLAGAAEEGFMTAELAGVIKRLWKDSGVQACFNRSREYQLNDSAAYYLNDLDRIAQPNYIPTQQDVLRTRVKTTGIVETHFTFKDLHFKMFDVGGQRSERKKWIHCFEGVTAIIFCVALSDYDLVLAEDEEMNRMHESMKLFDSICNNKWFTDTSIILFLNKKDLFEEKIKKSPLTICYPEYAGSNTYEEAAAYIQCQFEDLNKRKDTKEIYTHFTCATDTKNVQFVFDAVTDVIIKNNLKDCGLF

As to `O=c1[nH]c2[nH]c(=S)[nH]c(=S)c2[nH]1`, the activity change, negative = inhibition was -13.3% in [1] and -1.66% in [3]. Moreover, the Potency in [2] was 3.98 µM (active); in experiment [5], more than 46 µM; in experiment [6], more than 9.22 µM; in experiment [9], 1.26 µM (active); in [10], 0.631 µM (active). For the same compound, the activity, negative = inhibition in experiment [4] was 15.5%. The Potency result in experiment [7] and in [8] was “inactive” each time.
For `N[C@H](Cc1ccc(O)c(I)c1)C(=O)O`, the activity change, negative = inhibition was 6.16% [at 38 µM] in experiment [1] and 8.86% [at 38 µM] in [3]. The Potency result in experiment [2], in experiment [7], in experiment [8], in experiment [9], in experiment [11] and in experiment [10] was “inactive” in each case. For the same compound, the activity, negative = inhibition in [4] was -3.36% [at 38 µM]. For the same compound, the Potency in experiment [5] and in experiment [6] was more than 46 µM in each case.
On to `NC(=O)c1ncn([C@@H]2O[C@@H](CO)[C@@H](O)[C@H]2O)c1O`, for which the results for the activity change, negative = inhibition in experiment [1] and in experiment [3] were 15.7% [at 38 µM] and 2.24% [at 38 µM], respectively. The Potency result in experiment [2], in [7] and in experiment [8] was “inactive” throughout. For the same compound, the activity, negative = inhibition in [4] is 3.38% [at 38 µM]. The Potency in experiment [5] and in experiment [6] was more than 46 µM throughout. For the same compound, the compound was classed as inactive in experiment [12], in [13] and in experiment [14].
With `COc1ncc2nc(-c3cc(F)cc(F)c3)c(=O)n(C3CC3)c2n1`, the figures for the activity change, negative = inhibition in experiment [1] and in experiment [3] were 5.87% and -2%, respectively. Besides, the Potency in [2] is 1.58 µM (active); in experiment [5], more than 9.22 µM; in experiment [6] it was more than 46 µM. In addition, in experiment [4], the activity, negative = inhibition was -19.2%. Moreover, the Potency entry in experiment [7], in experiment [8] and in experiment [15] was “inactive” each time.
As for `Cc1sc2ccccc2[n+]1CCC(=O)O`, the activity change, negative = inhibition in [1] was 3.36%; in experiment [3], 16.6%. For the same compound, the Potency result in [2], in experiment [7], in [8] and in experiment [11] was “inactive” each time. In addition, the activity, negative = inhibition in experiment [4] was 8%. Also, the Potency in [5] is more than 46 µM; in experiment [6] it was more than 9.22 µM.
`COc1ccc2c(c1)CCC1C2CC[C@]2(C)[C@H](NCCCCCCN3C(=O)C=CC3=O)CC[C@@H]12` (stereo partly drawn): the activity change, negative = inhibition in [1] was -7.36% [at 38 µM]; in [3], 12.6% [at 38 µM]. The Potency result in experiment [2], in [7], in experiment [8] and in experiment [16] was “inactive” throughout. For the same compound, the activity, negative = inhibition in [4] is 1% [at 38 µM]. Also, the Potency in experiment [5] and in experiment [6] was more than 46 µM in each case. For the same compound, the outcome in experiment [12], in [13] and in experiment [14] was inactive.
Take `CCNC(=O)[C@@H]1O[C@@H](n2cnc3c(NCc4ccccc4)ncnc32)[C@@H](O)[C@H]1O`: the activity change, negative = inhibition in experiment [1] was -7.35% [at 38 µM]; in [3], 17% [at 38 µM]. The Potency result in experiment [2], in experiment [7], in experiment [8], in experiment [9], in experiment [11] and in experiment [10] was “inactive” in each case. The activity, negative = inhibition in experiment [4] is -20.4% [at 38 µM]. Moreover, the Potency in [5] and in experiment [6] was more than 46 µM each time.
